HP1b binding inh – inhibitors of HP1-beta chromodomain binding to methylated histone tails; AID 540317; hit rate 0.56% among 390,000; AlphaScreen HP1-beta / biotin-H3K9me3 peptide binding; Potency, µM (doses to about 114 µM), for inactives: at the highest dose activity change, negative = inhibition, usual class: inhibitors; P83916; note: nearly all actives have a fitted effect of over 70% in size
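AlphaScreen: HP1-beta (50 nM) preformed 30 min with biotin-H3(1-18)K9me3 peptide (50 nM) in PBS pH 7.4, 0.01% Tween-20. Compound added for 30 min at RT, then streptavidin donor/nickel chelate acceptor beads (10 ug/mL) for 30 min.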
BAZ2B inh – inhibitors of human BAZ2B bromodomain; AlphaScreen BAZ2B-H3K14Ac peptide displacement; Potency, µM (highest dose often 114 µM), for inactives: at the highest dose activity change, negative = inhibition, actives largely listed as inhibitors; hit rate 4.4% among 360,000; AID 504333; note: % is set by controls: 0 for no effect and ±100 for the full control effect; nearly all actives have a fitted effect of over 60% in size
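In this displacement format the biotinylated H3(5-23) peptide acetylated at Lys14 serves as ligand at 50 nM, with BAZ2B at 50 nM in PBS pH 7.4 containing 0.01% Tween-20. Donor and acceptor beads are 10 ug/mL final.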
Sfp inh – Sfp phosphopantetheinyl transferase inhibition. Q9F4F7. Biochemical Sfp PPTase activity, qHTS. Potency, µM, inactives show largest response in the series, negative = inhibition, hits mostly inhibitors. hit rate 3.5% among 310,000. AID 1490;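 note: the enzyme is Sfp with the accession as filed and its product quenches rhodamine fluorescence; 0% = enzyme reaction without inhibitor and -100% = no enzyme wells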
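After 15 min at room temperature with compound, 15 nM Sfp received 5 uM rhodamine-CoA plus 12.5 uM BHQ-2-ybbR (50 mM Hepes pH 7.6, 10 mM MgCl2). Rate came from the fluorescence difference over 30 min, ex 525/em 598 nm.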
JMJD2A Tudor – blocks the human JMJD2A Tudor domain | Potency, µM (titrated, usually from 114 µM), for inactives: at the highest dose activity change, negative = inhibition, usual class: inhibitors | AID 504339 | hit rate 4.4% among 390,000 | AlphaScreen JMJD2A-Tudor / H3K4me3 peptide binding; note: % is set by controls: 0 for no effect and ±100 for the full control effect; nearly all actives have a fitted effect of over 50% in size
PLK1 PBD inh – PLK1 (human) polo-box domain binding inhibition | Potency, µM, for the others: max response, negative = inhibition, most hits filed as inhibitors | hit rate 2.8% among 360,000 | Plk1 PBD binding of FITC phosphopeptide, fluorescence polarization | P53350; note: series mostly up to about 57 µM; % is set by controls: 0 for no effect and ±100 for the full control effect; nearly all actives have a fitted effect of over 65% in size
Target sequence (P53350 whole entry, looked up, the tested form may be a part): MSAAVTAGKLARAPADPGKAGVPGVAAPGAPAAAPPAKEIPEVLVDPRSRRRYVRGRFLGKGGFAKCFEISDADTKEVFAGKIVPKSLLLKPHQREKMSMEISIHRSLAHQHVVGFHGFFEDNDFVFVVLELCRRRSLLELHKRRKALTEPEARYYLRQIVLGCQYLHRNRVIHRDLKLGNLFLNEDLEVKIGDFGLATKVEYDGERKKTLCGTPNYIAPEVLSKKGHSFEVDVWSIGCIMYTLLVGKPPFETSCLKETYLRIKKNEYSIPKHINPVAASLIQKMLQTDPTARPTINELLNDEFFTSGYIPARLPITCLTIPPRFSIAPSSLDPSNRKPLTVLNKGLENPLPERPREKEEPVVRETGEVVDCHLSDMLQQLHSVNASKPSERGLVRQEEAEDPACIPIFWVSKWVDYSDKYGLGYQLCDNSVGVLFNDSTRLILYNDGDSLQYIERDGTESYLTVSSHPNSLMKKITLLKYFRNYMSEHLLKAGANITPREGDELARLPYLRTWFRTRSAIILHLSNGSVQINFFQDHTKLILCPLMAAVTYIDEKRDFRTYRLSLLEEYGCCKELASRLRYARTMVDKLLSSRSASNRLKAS
G9a block – G9a (human) methyltransferase inhibition. Potency, µM (titrated, usually from 102 µM), for the others: top-dose activity, negative = inhibition, usual class: inhibitors. Q96KQ7. hit rate 8.8% among 350,000. AID 504332. G9a H3K9 monomethylation, AlphaScreen, 2 h; note: % is set by controls: 0 for no effect and ±100 for the full control effect; nearly all actives have a fitted effect of over 75% in size
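Chemiluminescent proximity detection of H3K9 monomethylation, read after 10 min bead incubation in the dark. Reaction: 20 nM G9a, 500 nM biotin-H3K9 peptide, 20 uM SAM cofactor, 2 h, room temperature, following 15 min enzyme-compound preincubation.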
Numbers without * were called inactive; [ ] = another dose, or the depositor's remark. This is a sample that favours compounds with a hit; in the whole collection about 12% have one here. Calls come from the whole dose curve; as a rule, active = well fitted curve in the direction sought with a large enough effect; inconclusive = small, poorly fitted or top-dose-only effect, or another doubt; inactive = no such curve, though single readings can be large; an effect the other way counts as inactive or inconclusive. Potency is the fitted concentration of half-maximal effect.

For CCCOc1ccc(N2C(=O)CC(N3CCN(c4ccccc4F)CC3)C2=O)cc1 (stereo not given) the results were HP1b binding inh 12%, BAZ2B inh 3%, Sfp inh 15%, JMJD2A Tudor -5%, PLK1 PBD inh -9% and G9a block 20%[59 µM].
For CCCC(=O)Nc1cc(C(=O)O)ccc1Sc1ccc(C)cc1 the results were HP1b binding inh 34%, BAZ2B inh 1%, Sfp inh -10%, JMJD2A Tudor -12%, PLK1 PBD inh inconclusive and G9a block 45µM*.
COc1ccc(NS(=O)(=O)c2cc(N)ccc2N2CCOCC2)cc1 was read as HP1b binding inh -16%, BAZ2B inh -15%, Sfp inh -18%, JMJD2A Tudor -25%, PLK1 PBD inh inconclusive and G9a block 16µM*.
`CC1CC1c1ccc(/C=C(\C#N)C(=O)Nc2cc(Cl)ccc2Cl)o1` (stereo not given) gave HP1b binding inh 19%, BAZ2B inh 0%, Sfp inh -5%, JMJD2A Tudor -12%, PLK1 PBD inh 3% and G9a block inconclusive.
`CC1(C)C2CC[C@]1(C)[C@@H](O)C2` gave Sfp inh 13% and G9a block 3%[12.7 µM].
Screening CC(=O)c1cnc2nc(SCc3ccc(C)cc3)nn2c1C returned HP1b binding inh 1%, BAZ2B inh -2%, Sfp inh 6%, JMJD2A Tudor inconclusive, PLK1 PBD inh 24µM* and G9a block 22%.
`CCOc1ccc(CCNC(=O)COC(=O)C2=NNC(=O)CC2)cc1OCC` gave HP1b binding inh 12%, BAZ2B inh 9%, JMJD2A Tudor 1%, PLK1 PBD inh -4% and G9a block -36%.
NC(=O)C1CCN(C(=O)C2c3ccccc3C(=O)N3CCc4ccccc4C23)CC1 (stereo not given) was read as HP1b binding inh 9%, BAZ2B inh inconclusive, Sfp inh inconclusive, JMJD2A Tudor -18%, PLK1 PBD inh -11% and G9a block 79µM*.
CCc1ccc(OCCOCC(O)CNC2CCCC2)cc1 (stereo not given) was read as HP1b binding inh 17%, BAZ2B inh 1%, Sfp inh 5%, JMJD2A Tudor -1%, PLK1 PBD inh 1% and G9a block 7%.
For O=C(Cc1nc(-c2ccc([N+](=O)[O-])cc2)cs1)Nc1ccccc1 the results were HP1b binding inh 7%, BAZ2B inh -34%, Sfp inh -9%, JMJD2A Tudor -13% and PLK1 PBD inh -8%.
CNC1=C([N+](=O)[O-])CC([N+](=O)[O-])=C(N2CCNCC2)N1C was read as HP1b binding inh 9%, BAZ2B inh -1%, Sfp inh 19%, JMJD2A Tudor -12%, PLK1 PBD inh -16% and G9a block 45µM*.
COc1ccc(OC)c(C2C(C(=O)c3cccs3)=C(O)C(=O)N2CCN2CCOCC2)c1 (stereo not given) was read as HP1b binding inh 25%, BAZ2B inh 20%, Sfp inh inconclusive, JMJD2A Tudor 0%, PLK1 PBD inh -11% and G9a block 45µM*.
`Cc1nnc2sc(SCC(=O)Nc3ccc(Cl)cc3)nn2c1=O` gave HP1b binding inh 61%, BAZ2B inh 40µM*, Sfp inh 19%, JMJD2A Tudor inconclusive, PLK1 PBD inh 7% and G9a block 5%.
O=C(NCCSC1CCCCC1)c1ccccc1 was read as HP1b binding inh 22%, BAZ2B inh -1%, Sfp inh 15%, JMJD2A Tudor -9%, PLK1 PBD inh -8% and G9a block 71µM*.
`COc1ccc(-c2noc(N3CCC(C(=O)N(C)c4ccccc4)CC3)n2)cc1` gave HP1b binding inh 16%, BAZ2B inh -1%, Sfp inh -6%, JMJD2A Tudor -11%, PLK1 PBD inh -4% and G9a block 7%.
`COc1ccc2nc(NC(=O)Cc3ccc(OC)c(S(=O)(=O)N4CCOCC4)c3)sc2c1` gave HP1b binding inh -23%, BAZ2B inh -8%, Sfp inh 16%, JMJD2A Tudor -11%[11.4 µM], PLK1 PBD inh inconclusive and G9a block 79µM*.
`O=C(c1ccccc1)c1coc2c1C(=O)c1ccccc1C2=O` gave HP1b binding inh inconclusive, BAZ2B inh 32µM*, Sfp inh inconclusive, JMJD2A Tudor -19%, PLK1 PBD inh -7% and G9a block 45µM*.
O=C1CC(=O)NC(SCC(=O)Nc2ccccc2[N+](=O)[O-])=N1 was read as HP1b binding inh inconclusive, BAZ2B inh 40µM*, Sfp inh inconclusive, JMJD2A Tudor 35µM*, PLK1 PBD inh inconclusive and G9a block 25µM*.
`O=C1OC(c2ccc3c(c2)OCO3)=N/C1=C\c1ccc(C(=O)O)cc1` gave HP1b binding inh 4%, BAZ2B inh -22%, Sfp inh 8%, JMJD2A Tudor -20%, PLK1 PBD inh -27% and G9a block 40µM*.
Screening COc1ccc(-c2ccc3ncnc(NCc4cccs4)c3c2)cc1 returned JMJD2A Tudor -21%.
Screening O=C(O)CCC(=O)CCC(=O)c1ccc(Cl)cc1 returned HP1b binding inh 34%, BAZ2B inh -6%, Sfp inh inconclusive, JMJD2A Tudor -12%, PLK1 PBD inh -7% and G9a block inconclusive.
Screening COc1ccc(C(=O)N2CCC3(CC2)CN(Cc2ccc(C#N)cc2)C3)cc1 returned Sfp inh 0% and G9a block 4%[12.7 µM].
For COc1ccc(C)cc1NC(=O)CCc1ccc(S(=O)(=O)N2CCOCC2)cc1 the results were HP1b binding inh 27%, BAZ2B inh 1%, JMJD2A Tudor -13%, PLK1 PBD inh 0% and G9a block 13%[59 µM].
For C=CCc1cc(Cl)ccc1OCCN1CC(C)OC(C)C1 (stereo not given) the results were HP1b binding inh inconclusive, BAZ2B inh inconclusive, Sfp inh -24%, JMJD2A Tudor 2.2µM*, PLK1 PBD inh -3% and G9a block 4.5µM*.
`Cc1cc(C)n(CC(=O)N2CCCC(N3CCN(Cc4ccc5c(c4)OCO5)CC3)C2)n1` (stereo not given) gave HP1b binding inh 8%, BAZ2B inh -3%, Sfp inh 11%, JMJD2A Tudor -15%, PLK1 PBD inh -4% and G9a block 79µM*.
`CC(=O)Nc1ccc(S(=O)(=O)NCCNS(=O)(=O)c2ccc(NC(C)=O)cc2)cc1` gave HP1b binding inh 23%, BAZ2B inh 7%, Sfp inh 2%, JMJD2A Tudor -21%, PLK1 PBD inh -2% and G9a block inconclusive.

Bioassay records deposited in PubChem by National Center for Advancing Translational Sciences (NCATS).
